Test results taken from PubChem BioAssay AID720597 (Broad Institute, 2013).
Entries with a potency or affinity are not part of this list. A number with no mark means an inactive call.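 The calls were made as follows: active = fitted half-maximal dose no more than twice the top valid tested dose, for compounds that lower signal; inconclusive = fit invalid, or curve flat with activity between -70 and -30; inactive = potency past limit, curve flat within ±30, or signal increasing.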

The molecules below were run against NAD-dependent protein deacylase sirtuin-5, mitochondrial (Homo sapiens) (UniProt Q9NXA8) (assay: SIRT5 deacylase inhibitors, dose response, biochemical, fluorescence imaging, cherry-pick, set 6 (AID 720597;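 also: lower AMC signal can also come from blocking the trypsin step; 0% = median of neutral control wells and -100% = median of positive control wells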)). Conditions: Purified SirT5, succinyl-peptide-AMC/trypsin fluorescence; series mostly up to 15 µM; activity change, negative = inhibition: at the top concentration.
Sequence of NAD-dependent protein deacylase sirtuin-5, mitochondrial (Homo sapiens) (Q9NXA8 whole entry, looked up): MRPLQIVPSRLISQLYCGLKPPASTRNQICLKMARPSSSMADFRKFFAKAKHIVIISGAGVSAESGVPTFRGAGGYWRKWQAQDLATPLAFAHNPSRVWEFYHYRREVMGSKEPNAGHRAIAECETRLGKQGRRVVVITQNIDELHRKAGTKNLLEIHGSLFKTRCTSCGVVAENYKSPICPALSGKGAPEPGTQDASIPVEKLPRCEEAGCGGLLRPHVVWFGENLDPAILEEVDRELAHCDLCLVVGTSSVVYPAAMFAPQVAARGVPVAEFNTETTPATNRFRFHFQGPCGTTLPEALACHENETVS
With C[C@@H]1CN([C@H](C)CO)C(=O)Cc2cc(NS(=O)(=O)c3ccc(Cl)cc3)ccc2O[C@H]1CN(C)Cc1ccc(Oc2ccccc2)cc1 the “activity change, negative = inhibition” value was 2.87%.
In the case of C[C@@H]1CN([C@@H](C)CO)S(=O)(=O)c2ccc(-c3cccc(F)c3)cc2O[C@@H]1CN(C)S(=O)(=O)c1ccc(F)cc1, the “activity change, negative = inhibition” value is reported as -17.7%.
C[C@@H]1CN([C@@H](C)CO)C(=O)Cc2cc(NS(=O)(=O)c3ccccc3)ccc2O[C@H]1CN(C)CC1CCCCC1 was tested, and the “activity change, negative = inhibition” value was -21.3%.
C[C@H]1CN([C@@H](C)CO)S(=O)(=O)c2ccc(-c3cncnc3)cc2O[C@H]1CN(C)Cc1ccc(Oc2ccccc2)cc1 was tested, and the “activity change, negative = inhibition” value was -0.447%.
In the case of CCCC#Cc1ccc2c(c1)O[C@@H](CN(C)C(=O)c1ccccc1F)[C@@H](C)CN([C@@H](C)CO)S2(=O)=O, the “activity change, negative = inhibition” value is reported as 9.71%.
In the case of C[C@@H]1CN([C@@H](C)CO)S(=O)(=O)c2ccc(C#Cc3ccccc3)cc2O[C@H]1CN(C)C(=O)C1CC1, the “activity change, negative = inhibition” value is reported as 5.11%.
In the case of CO[C@@H]1CC[C@@H]2CCOc3c(C#N)cccc3C(=O)N(C)C[C@@H](OC)[C@@H](C)C(=O)N(C)C[C@@H]1O2, the “activity change, negative = inhibition” value is reported as -4.17%.
In the case of Cc1ccc(S(=O)(=O)N(C)C[C@H]2OCCCC[C@H](C)Oc3ccc(NS(=O)(=O)c4ccccc4)cc3C(=O)N([C@@H](C)CO)C[C@H]2C)cc1, the “activity change, negative = inhibition” value is reported as 14.5%.
C[C@H](CO)N1C[C@H](C)[C@@H](CN(C)C(=O)c2ccc3c(c2)OCO3)Oc2cc(/C=C/c3ccccc3)ccc2S1(=O)=O was tested, and the “activity change, negative = inhibition” value was 30.9%.
In the case of CCCNC(=O)N1[C@H](CO)[C@@H](c2ccccc2)C12CN(C(=O)CC1CC1)C2, the “activity change, negative = inhibition” value is reported as 2.41%.
With O=C(CSc1nnc(-c2ccco2)n1-c1ccccc1)Nc1ccc(F)cc1 the “activity change, negative = inhibition” value was 2.96%.
For C[C@H](NC(=O)[C@@H]1[C@@H](CO)[C@@H]2Cn3c(cccc3=O)[C@H]1N2Cc1ccccc1)c1ccccc1, the “activity change, negative = inhibition” value was 1.09%.
For C[C@H](CO)N1C[C@H](C)[C@@H](CN(C)Cc2ccc(Oc3ccccc3)cc2)Oc2ccc(NC(=O)Cc3ccccc3)cc2C1=O, the “activity change, negative = inhibition” value was -0.649%.
For Cc1noc(C)c1S(=O)(=O)N(C)C[C@H]1Oc2ccc(NC(=O)Cn3cnnn3)cc2CC(=O)N([C@H](C)CO)C[C@H]1C, the “activity change, negative = inhibition” value was 2.62%.
For COc1ccc(CN2C[C@@H](O)COC[C@H]3O[C@H](CC(=O)NCCN4CCCC4)CC[C@@H]32)cc1, the “activity change, negative = inhibition” value was -17.3%.
In the case of COc1ccc(S(=O)(=O)N(C)C[C@@H]2OCCCC[C@H](C)Oc3ccc(NS(=O)(=O)c4cccs4)cc3C(=O)N([C@@H](C)CO)C[C@H]2C)cc1, the “activity change, negative = inhibition” value is reported as -24.6%.
For O=C(NC1CCCC1)N1CCCCN2[C@H](C1)[C@H](c1ccc(/C=C/c3ccccc3)cc1)[C@@H]2CO, the “activity change, negative = inhibition” value was -2.21%.
COc1cccc(NC(=O)N2CC(=O)N3[C@H](CO)[C@H](c4ccc(C#CCC5CCCC5)cc4)[C@H]3C2)c1 was tested, and the “activity change, negative = inhibition” value was 24.2%.
With COc1ccc(S(=O)(=O)Nc2ccc3c(c2)C(=O)N([C@@H](C)CO)C[C@H](C)[C@H](CN(C)S(=O)(=O)c2ccc(Cl)cc2)OCCCC[C@@H](C)O3)cc1 the “activity change, negative = inhibition” value was 17.8%.
In the case of O=S(=O)(c1ccc(F)cc1)N1CCCCN2[C@@H](CO)[C@@H](c3ccc(C#CC4CCCC4)cc3)[C@@H]2C1, the “activity change, negative = inhibition” value is reported as -19.5%.
In the case of C[C@H]1CN([C@@H](C)CO)S(=O)(=O)c2ccc(C#Cc3cccc(F)c3)cc2O[C@H]1CN(C)S(=O)(=O)c1ccccc1F, the “activity change, negative = inhibition” value is reported as 1.08%.
C[C@@H]1CN([C@H](C)CO)C(=O)Cc2cc(NC(=O)Nc3ccc(F)cc3)ccc2O[C@@H]1CN(C)C was tested, and the “activity change, negative = inhibition” value was 1.73%.
For C[C@@H]1CN([C@@H](C)CO)C(=O)c2cccc(NC(=O)c3nc4ccccc4s3)c2O[C@H]1CN(C)Cc1ccc(C(F)(F)F)cc1, the “activity change, negative = inhibition” value was 16.9%.
For COc1cccc(CNC(=O)C[C@H]2CC[C@@H]3[C@@H](COc4ccc(NC(=O)c5cccs5)cc4C(=O)N3C)O2)c1, the “activity change, negative = inhibition” value was 5.59%.
In the case of COc1cccc(S(=O)(=O)N(C)C[C@@H]2Oc3ncc(-c4cccc(C(F)(F)F)c4)cc3C(=O)N([C@H](C)CO)C[C@@H]2C)c1, the “activity change, negative = inhibition” value is reported as -26.8%.
With CO[C@H]1CN(C)C(=O)c2cc(NC(=O)c3ccccc3F)ccc2OC[C@H](C)NC[C@@H]1C the “activity change, negative = inhibition” value was -19.5%.
For C[C@H](CO)N1C[C@H](C)[C@H](CN(C)Cc2ccccc2F)Oc2cc(C#CC3CC3)ccc2S1(=O)=O, the “activity change, negative = inhibition” value was 37.8%.
With C[C@H]1CN([C@@H](C)CO)C(=O)c2cc(NC(=O)Cn3cnnn3)ccc2O[C@@H]1CN(C)S(=O)(=O)c1ccc(F)cc1 the “activity change, negative = inhibition” value was -11.5%.
In the case of COc1ccc(NC(=O)Nc2ccc3c(c2)C(=O)N([C@H](C)CO)C[C@@H](C)[C@@H](CN(C)Cc2ccc(C(F)(F)F)cc2)O3)cc1, the “activity change, negative = inhibition” value is reported as 7.37%.
With O=C(CCN1CCCCC1)N[C@@H]1CC[C@H](CC(=O)N2CCC(Cc3ccccc3)CC2)O[C@H]1CO the “activity change, negative = inhibition” value was -2.36%.
With COc1ccc(NC(=O)N(C)C[C@H]2Oc3cc(C#CCC(C)C)ccc3S(=O)(=O)N([C@H](C)CO)C[C@@H]2C)cc1 the “activity change, negative = inhibition” value was -3.37%.
With CN(C)C(=O)c1cccc(-c2ccc([C@H]3[C@H](CO)N4CCCCN(S(C)(=O)=O)C[C@@H]34)cc2)c1 the “activity change, negative = inhibition” value was -1.98%.
In the case of O=C1CNC[C@H]2[C@@H](c3ccc(C4=CCCC4)cc3)[C@H](CO)N12, the “activity change, negative = inhibition” value is reported as 34.8%.
For C[C@H]1CN([C@@H](C)CO)S(=O)(=O)c2ccc(C3=CCCCC3)cc2O[C@H]1CN(C)S(=O)(=O)c1ccc(F)cc1, the “activity change, negative = inhibition” value was 12.9%.
In the case of CCCC#Cc1ccc([C@H]2[C@@H](CO)N3CCCCN(S(=O)(=O)Cc4ccccc4)C[C@@H]23)cc1, the “activity change, negative = inhibition” value is reported as 6.68%.
C[C@H](CO)N1C[C@H](C)[C@@H](CN(C)S(=O)(=O)c2ccccc2F)Oc2cc(C#Cc3cccc(F)c3)ccc2S1(=O)=O was tested, and the “activity change, negative = inhibition” value was 7.3%.
For C[C@H](CO)N1C[C@H](C)[C@@H](CN(C)Cc2ccc(Oc3ccccc3)cc2)Oc2c(NC(=O)CCCCCC(=O)Nc3ccccc3N)cccc2C1=O, the “activity change, negative = inhibition” value was -17.5%.
For CN(C)C(=O)c1cccc(-c2ccc(C3[C@@H]4CN(C(=O)c5ccccn5)C[C@H]3N4)cc2)c1 (stereo not given in full), the “activity change, negative = inhibition” value was -21.8%.
For C[C@@H]1CN([C@@H](C)CO)C(=O)c2cc(NC(=O)Cc3cn(C)c4ccccc34)ccc2O[C@H]1CN(C)Cc1ccc(Cl)c(Cl)c1, the “activity change, negative = inhibition” value was 13.5%.
COc1ccc(CN(C)C[C@H]2Oc3c(NS(=O)(=O)c4ccccc4)cccc3C(=O)N([C@@H](C)CO)C[C@H]2C)cc1 was tested, and the “activity change, negative = inhibition” value was -24.4%.
